# Measured values as given in PubChem BioAssay (Tox21).
# Where “and” joins values, the source holds several entries; their conditions need not be identical. Equal values may be shown once. Inconclusive results are not listed. Unmarked numbers belong to inactive results. Calls of active or inactive are those of the source. The call rests on the fitted dose curve; in most records, active means well fitted cell-killing curve with a large enough effect in the repeat runs; inconclusive means weak or mixed curves, or effect the other way; inactive means no such curve, though single readings can be large or run the other way.
# Assay: qHTS assay to identify small molecule agonists of the vitamin D receptor (VDR) signaling pathway - cell viability counter screen (AID 743224); further: nearly all actives have a fitted effect of over 50% in size
# Details: VDR-bla HEK293T viability, CellTiter-Glo luminescence, 16 h; series mostly up to 62.6 µM; activity change, negative = cytotoxicity: at the top concentration
# Text: U.S. Tox21 Program National Center for Advancing Translational Sciences [NCATS] NIH Chemical Genomics Center [NCGC] U.S. Environmental Protection Agency [EPA] National Institutes of Environmental Health Sciences [NIEHS] National Toxicology Program [NTP] U.S. Food and Drug Administration [FDA] Tox21 Assay Overview: The vitamin D receptor (VDR), a member of nuclear hormone receptor superfamily, plays a critical role in calcium homeostasis and bone metabolism. It is also involved in cell differentiation and growth, and thrombogenicity. […] The cytotoxicity of the Tox21 compound library against the VDR-bla cell line was tested in parallel by measuring the cell viability using CellTiter-Glo assay (Promega, Madison, WI) in the same wells.
# Tox21 Assay Protocol Summary: VDR-bla cells were dispensed at 2,000 cells/6 uL/well into black wall/clear-bottom 1536-well plates using a Multidrop Combi (Thermo Fisher Scientific, Waltham, MA) dispenser. After the assay plates were incubated at a 37C and 5% CO2 for 4 h, 23 nL of compounds dissolved in DMSO, positive controls or DMSO only was transferred to the assay plate by a Pintool station (Kalypsys, San Diego, CA). The plates were incubated at 37C and 5% CO2 for 16 h. After 1 uL of LiveBLAzerTM B/G FRET substrate was added using a Bioraptr Flying Reagent Dispenser (FRD) workstation (Beckman Coulter, Indianapolis, IN, USA), the plates were incubated at room temperature for 2 h, and fluorescence intensity was measured by an Envision plate reader (PerkinElmer, Shelton, CT). For cell viability readout that measures cytotoxicity, 3 ul/well of CellTiter-Glo reagent was added into the assay plates using a FRD. After 30 min incubation at room temperature, the luminescence intensity in the plates was measured using a ViewLux (PerkinElmer) plate reader.
# On the % scale 0 is the no-effect control and ±100 the full control effect; potency means the concentration at half of the fitted maximal effect.
SMILES,Potency,"activity change, negative = cytotoxicity"
CC(C)(C)C1CCC(=O)CC1,49 µM (active),
Nc1ccc(C(=O)O)c(O)c1,,-1.16%
CC(=O)OCC=C(C)C,,9.44%
Cc1c(C)c2c(c(C)c1O)CC[C@@](C)(CCC[C@H](C)CCC[C@H](C)CCCC(C)C)O2,,-0.628% [at 81.1 µM]
Nc1cc(Cl)c(O)c(Cl)c1,,-17.4%
O=C(O)c1cc(=O)c2ccccc2o1,,5.02%
O=C1CCc2ccc(OCCCCN3CCN(c4cccc(Cl)c4Cl)CC3)cc2N1,11.9 µM (active),
CCCCCCCCCCCCCC[N+](C)(C)C,26.6 µM (active) and 19.5 µM (active),
CCCC[P+](C)(CCCC)CCCC,,-6.36% [at 81.1 µM]
CCCCCCCC,,4.17%
Cc1nc2n(c(=O)c1CCN1CCC(c3noc4cc(F)ccc34)CC1)CCCC2,,-1.65%
COc1cccc2c1C(=O)c1c(O)c3c(c(O)c1C2=O)C[C@@](O)(C(C)=O)C[C@@H]3O[C@H]1C[C@H](N)[C@H](O)[C@H](C)O1,34.9 µM (active),
COC(C)=O,,4.39% [at 81.1 µM]
CC(C)(C)NSc1nc2ccccc2s1,,1.85% [at 81.1 µM]
Cc1cc(C(C)(C)C)c(O)c(C)c1Cn1c(=O)n(Cc2c(C)cc(C(C)(C)C)c(O)c2C)c(=O)n(Cc2c(C)cc(C(C)(C)C)c(O)c2C)c1=O,,-25.7%
C#C[C@]1(O)CC[C@H]2[C@@H]3[C@H](C)CC4=C(CCC(=O)C4)[C@H]3CC[C@@]21C,,2.64%
CN1CCCCC1CCN1c2ccccc2Sc2ccc(S(C)=O)cc21 (stereo not given),,-4.11%
O=c1[nH]c(=O)n([C@H]2C[C@H](O)[C@@H](CO)O2)cc1F,,-2.01%
c1ccsc1,,-1.08%
O=C(O)Cc1ccccc1Nc1c(Cl)cccc1Cl,inactive,

SMILES,Potency,"activity change, negative = cytotoxicity"
CCCCCCCCCCOC(=O)c1ccccc1C(=O)OCCCCCCCC,,2.23%
C[C@@H](O)[C@H](N)C(=O)O,,13.3% [at 29.1 µM]
O=C(/C=C/c1ccc(O)c(O)c1)O[C@@H](C(=O)O)[C@@H](OC(=O)/C=C/c1ccc(O)c(O)c1)C(=O)O,,5.39%
CCCCOC(=O)CC,,1.2%
ClCCl,,15.6%
COC(=O)Nc1nc2ccc(C(=O)c3ccccc3)cc2[nH]1,,-12.1%
CCCC(=O)OCOC(=O)C1=C(C)NC(C)=C(C(=O)OC)C1c1cccc(Cl)c1Cl (stereo not given),,5.73%
COc1ccc(NC(=O)CC(C)=O)cc1,,-1.34%
CCO[C@@H]1O[C@H](C(COCc2ccccc2)OCc2ccccc2)[C@H](OCc2ccccc2)[C@H]1O (stereo not given in full),,13.4%
CC(C)Cn1cnc2c(N)nc3ccccc3c21,,-6.75% [at 29.1 µM]
Cc1c2ccccc2c(C)c2c1ccc1ccccc12,43.2 µM (active) and 27.5 µM (active),
COc1c(C)c2c(c(O)c1C/C=C(\C)CCC(=O)OCCN1CCOCC1)C(=O)OC2,,-2.28%
C[C@H]1NCc2cc(-c3ccc4c(=O)c(C(=O)O)cn(C5CC5)c4c3OC(F)F)ccc21,,15.1% [at 29.1 µM]
c1cnccn1,,1.93% [at 81.1 µM]
CC(C)(C)CC(C)(C)c1ccc(Nc2ccc(C(C)(C)CC(C)(C)C)cc2)cc1,,10.9% [at 5.95 µM]
CCC(CC)(CC(=O)Nc1cccc(/C=C/c2nc(C3CCC3)cs2)c1)C(=O)O,,-2.24%
Cc1ccc(-c2ccccc2)cc1,,-19.8%
NC[C@H]1O[C@H](O[C@H]2[C@H](O[C@@H]3O[C@H](CO)[C@@H](O)[C@H]3O)C(O)[C@H](N)C[C@@H]2N)[C@H](N)[C@@H](O)[C@@H]1O (stereo not given in full),,-1.26% [at 13.2 µM]
O=C1C(c2[nH]c3ccc(S(=O)(=O)O)cc3c2O)=Nc2ccc(S(=O)(=O)O)cc21,,4.11%
Cc1ccc(C)cc1,,9.08%
